The values below come from the supplement of paper PMC6279402.

Counter-ions that a name gives are not always drawn. ± gives the standard deviation of the averaged measurements.

For this test, the system named is A549. The experiment in a line: relative viability (normalised to negative control = 1, bortezomib = 0) (fraction); higher = less cytotoxic. To be noted: inflammatory serum-free RHB-A with cytokines + LPS; 5 d + 24 h CellTiter-Blue; compound 300 nM; GSK126 pretreatment: 5 uM GSK126. On the technique in general: The colour change of resazurin is a common sign of viable cells or microbes.
On to `Cc1c2oc3c(C)ccc(C(=O)N[C@@H]4C(=O)N[C@H](C(C)C)C(=O)N5CCC[C@H]5C(=O)N(C)CC(=O)N(C)[C@@H](C(C)C)C(=O)O[C@@H]4C)c3nc-2c(C(=O)N[C@@H]2C(=O)N[C@H](C(C)C)C(=O)N3CCC[C@H]3C(=O)N(C)CC(=O)N(C)[C@@H](C(C)C)C(=O)O[C@@H]2C)c(N)c1=O` [Dactinomycin], for which the relative viability was -0.00171 ± 0.00059.

For the compound `N#C/C(=C/c1ccc(O)c(O)c1)C(=O)NCc1ccccc1` [AG-490; Tyrphostin AG 490], the relative viability worked out at 0.879 ± 0.15.

On to `C[C@@H](CN1CC(=O)NC(=O)C1)N1CC(=O)NC(=O)C1` [Dexrazoxone; Dexrazoxane], for which the relative viability worked out at 0.859 ± 0.048.

Consider `CC(C)(C)Cn1c(N)nc2ccc(-c3[nH]c(C(C)(C)C)nc3-c3ccc(F)cc3)nc21`, for which the relative viability was found to be 1.25 ± 0.16.

Take `CNC(=O)c1cc(Oc2ccc(NC(=O)Nc3ccc(Cl)c(C(F)(F)F)c3)c(F)c2)ccn1` [Regorafenib; BAY 73-4506(Regorafenib)]: the relative viability came to 1.02 ± 0.031.

`Cc1ccc(NC(=O)c2ccc(CN3CCN(C)CC3)cc2)cc1Nc1nccc(-c2cccnc2)n1`: the relative viability stood at 0.976 ± 0.13.

Regarding `Nc1nccc(Oc2ccc(NC(=O)c3c[nH]cc(-c4ccc(F)cc4)c3=O)cc2F)c1Cl`, the relative viability turned out to be 1.14 ± 0.15.

As for `Cc1cccc(-c2[nH]c(C(C)(C)C)nc2-c2ccc3nccnc3c2)n1`, the relative viability came to 0.799 ± 0.036.

With `NC(N)=NC(N)=NCCc1ccccc1` [Phenformin hydrochloride], the relative viability stood at 0.955 ± 0.058.

As to `O=c1c(O)c(-c2ccc(O)c(O)c2)oc2cc(O)cc(O)c12` [QUERCETIN; Quercetin(Sophoretin); Quercetin dihydrate], the relative viability was 0.961 ± 0.11.

Regarding `CC(C)CC(=O)Nc1n[nH]c2c1CN(C(=O)C1CCN(C)CC1)C2(C)C`, the relative viability turned out to be 0.761 ± 0.077.

As for `Nc1nc(Nc2ccc(S(N)(=O)=O)cc2)nn1C(=O)c1c(F)cccc1F`, the relative viability is 1.12 ± 0.067.

For `CS(=O)(=O)c1ccc(C(=O)Nc2ccc(Cl)c(-c3ccccn3)c2)c(Cl)c1` [Vismodegib], the relative viability is 1.05 ± 0.14.

Take `COc1cc([C@@H]2c3cc4c(cc3[C@@H](O[C@@H]3O[C@@H]5CO[C@@H](C)O[C@H]5[C@H](O)[C@H]3O)[C@H]3COC(=O)[C@H]23)OCO4)cc(OC)c1O` [Etoposide]: the relative viability is 0.985 ± 0.046.

Take `O=C(NC[C@H](O)CO)c1ccncc1Nc1ccc(I)cc1F`: the relative viability was determined as 0.126 ± 0.019.

With `O=C1NC(=O)/C(=C/c2ccc(-c3ccc(F)cc3O)o2)S1`, the relative viability was determined as 0.744 ± 0.082.

As to `CNC(=O)Nc1ccc(-c2nc(N3CC4CCC(C3)O4)c3cnn(C4CCC5(CC4)OCCO5)c3n2)cc1`, the relative viability worked out at 0.226 ± 0.011.

As for `CC(=O)O[C@H]1C(=O)[C@@]2(C)[C@H]([C@H](OC(=O)c3ccccc3)[C@]3(O)C[C@H](OC(=O)[C@H](O)[C@@H](NC(=O)c4ccccc4)c4ccccc4)C(C)=C1C3(C)C)[C@]1(OC(C)=O)CO[C@@H]1C[C@@H]2O` [Paclitaxel; Taxol], the relative viability stood at 0.368 ± 0.077.

In the case of `CS(=O)(=O)CCNCc1ccc(-c2ccc3ncnc(Nc4ccc(OCc5cccc(F)c5)c(Cl)c4)c3c2)o1` [Lapatinib ditosylate; Lapatinib; Lapatinib Ditosylate], the relative viability amounted to 0.594 ± 0.11.

As to `CC[C@H](Nc1ncnc2nc[nH]c12)c1nc2cccc(F)c2c(=O)n1-c1ccccc1`, the relative viability turned out to be 0.878 ± 0.08.

As to `COc1cccc(-c2cc(=O)c3ccccc3o2)c1N`, the relative viability is 0.726 ± 0.19.

Turning to `CN(C)/N=N/c1[nH]cnc1C(N)=O` [Dacarbazine], the relative viability is 1.05 ± 0.11.

`O=NN(CCCl)C(=O)NC1CCCCC1` [Lomustine, CCNU; Lomustine]: the relative viability came to 1.03 ± 0.11.

`Cc1c(NC(=O)OC[C@@H]2COCCN2)cn2ncnc(Nc3ccc4c(cnn4Cc4cccc(F)c4)c3)c12`: the relative viability came to 0.56 ± 0.088.

In the case of `CCCNC(=O)Nc1ccc(Oc2ncnc3cc(OC)c(OC)cc23)cc1Cl`, the relative viability came to 0.775 ± 0.19.

For the compound `Cc1cc(Nc2cc(N3CCN(C)CC3)nc(Sc3ccc(NC(=O)C4CC4)cc3)n2)n[nH]1`, the relative viability turned out to be 0.584 ± 0.067.

Regarding `c1cncc(CN2CCC(n3ncc4c(N5CCOCC5)nc(-c5ccc6[nH]ccc6c5)nc43)CC2)c1`, the relative viability turned out to be 0.73 ± 0.14.

For the compound `N#Cc1ccc(C(c2ccc(C#N)cc2)n2cncn2)cc1` [Letrozole], the relative viability came out at 0.832 ± 0.063.

Consider `CC(=O)Nc1cccc(-n2c(=O)n(C3CC3)c(=O)c3c(Nc4ccc(I)cc4F)n(C)c(=O)c(C)c32)c1`, for which the relative viability turned out to be 0.0602 ± 0.013.

As to `Cc1csc(-c2nnc(Nc3ccc(Oc4ncccc4-c4ccnc(N)n4)cc3)c3ccccc23)c1`, the relative viability was determined as 0.512 ± 0.076.

Consider `Clc1ccc(Nc2nnc(Cc3ccncc3)c3ccccc23)cc1` [Vatalanib], for which the relative viability worked out at 0.84 ± 0.074.

Take `Cc1ncc(-c2ccnc(Nc3ccc(S(C)(=O)=O)cc3)n2)n1C(C)C`: the relative viability was 0.675 ± 0.062.

For `COc1cc2c(Nc3ccc(NC(=O)c4ccccc4)cc3)ncnc2cc1OCCCN1CCOCC1`, the relative viability is 0.963 ± 0.07.

For the compound `NC1(c2ccc(-c3nc4ccn5c(=O)[nH]nc5c4cc3-c3ccccc3)cc2)CCC1`, the relative viability stood at 0.387 ± 0.011.

With `C[C@@H](Oc1cc(-n2cnc3ccc(CN4CCN(C)CC4)cc32)sc1C(N)=O)c1ccccc1C(F)(F)F`, the relative viability came to 0.517 ± 0.02.

Take `Cc1ccc(NC(=O)c2cccc(N(C)C)c2)cc1NC(=O)c1ccc(O)cc1`: the relative viability was found to be 1.19 ± 0.13.

Turning to `COc1cccc2c1C(=O)c1c(O)c3c(c(O)c1C2=O)C[C@@](O)(C(=O)CO)C[C@@H]3O[C@H]1C[C@H](N)[C@H](O)[C@H](C)O1` [Doxorubicin hydrochloride; 4'-Epiadriamycin; Doxorubicin HCl], the relative viability was found to be 0.454 ± 0.027.
